POLH inh – inhibitors of human DNA polymerase eta; AID 588591; Potency, µM (highest dose often 114 µM), without a hit: at the highest dose activity change, negative = inhibition, actives largely listed as inhibitors; recombinant Pol eta, fluorescent DNA replication assay; 390,000 tested, 1.2% active; also: potency is read from the fitted curve at half-maximal effect; % is scaled to controls: 0 for no effect and ±100 for the full control effect
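Pol eta at 10 nM preincubated with compounds 15 min at room temperature; reaction started with fluorescent substrate (50 nM final) and read kinetically at 0 and 10 min.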
POLK inh – DNA polymerase kappa (human) inhibition; Q9UBT6; purified Pol kappa, fluorescent DNA synthesis assay, 10 min; Potency, µM (highest dose often 107 µM), for the others: top-dose activity, negative = inhibition, actives largely listed as inhibitors; 400,000 tested, 0.53% active; AID 588579; also: potency is read from the fitted curve at half-maximal effect; % is scaled to controls: 0 for no effect and ±100 for the full control effect
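Enzyme at 10 nM met test compounds for 15 min at room temperature. Substrate addition (50 nM final) began the reaction, which was monitored by fluorescence at 0 and 10 min.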
WRN helicase inh-1 – inhibitors of human WRN helicase; 360,000 tested, 0.46% active; Potency, µM (doses to about 114 µM), for inactives: at the top dose activity change, negative = inhibition, actives largely listed as inhibitors; WRN helicase unwinding, fluorescent forked duplex, kinetic; also: potency is read from the fitted curve at half-maximal effect; % is scaled to controls: 0 for no effect and ±100 for the full control effect; nearly all actives have a fitted effect of over 55% in size
Target sequence (Q14191 whole entry, looked up): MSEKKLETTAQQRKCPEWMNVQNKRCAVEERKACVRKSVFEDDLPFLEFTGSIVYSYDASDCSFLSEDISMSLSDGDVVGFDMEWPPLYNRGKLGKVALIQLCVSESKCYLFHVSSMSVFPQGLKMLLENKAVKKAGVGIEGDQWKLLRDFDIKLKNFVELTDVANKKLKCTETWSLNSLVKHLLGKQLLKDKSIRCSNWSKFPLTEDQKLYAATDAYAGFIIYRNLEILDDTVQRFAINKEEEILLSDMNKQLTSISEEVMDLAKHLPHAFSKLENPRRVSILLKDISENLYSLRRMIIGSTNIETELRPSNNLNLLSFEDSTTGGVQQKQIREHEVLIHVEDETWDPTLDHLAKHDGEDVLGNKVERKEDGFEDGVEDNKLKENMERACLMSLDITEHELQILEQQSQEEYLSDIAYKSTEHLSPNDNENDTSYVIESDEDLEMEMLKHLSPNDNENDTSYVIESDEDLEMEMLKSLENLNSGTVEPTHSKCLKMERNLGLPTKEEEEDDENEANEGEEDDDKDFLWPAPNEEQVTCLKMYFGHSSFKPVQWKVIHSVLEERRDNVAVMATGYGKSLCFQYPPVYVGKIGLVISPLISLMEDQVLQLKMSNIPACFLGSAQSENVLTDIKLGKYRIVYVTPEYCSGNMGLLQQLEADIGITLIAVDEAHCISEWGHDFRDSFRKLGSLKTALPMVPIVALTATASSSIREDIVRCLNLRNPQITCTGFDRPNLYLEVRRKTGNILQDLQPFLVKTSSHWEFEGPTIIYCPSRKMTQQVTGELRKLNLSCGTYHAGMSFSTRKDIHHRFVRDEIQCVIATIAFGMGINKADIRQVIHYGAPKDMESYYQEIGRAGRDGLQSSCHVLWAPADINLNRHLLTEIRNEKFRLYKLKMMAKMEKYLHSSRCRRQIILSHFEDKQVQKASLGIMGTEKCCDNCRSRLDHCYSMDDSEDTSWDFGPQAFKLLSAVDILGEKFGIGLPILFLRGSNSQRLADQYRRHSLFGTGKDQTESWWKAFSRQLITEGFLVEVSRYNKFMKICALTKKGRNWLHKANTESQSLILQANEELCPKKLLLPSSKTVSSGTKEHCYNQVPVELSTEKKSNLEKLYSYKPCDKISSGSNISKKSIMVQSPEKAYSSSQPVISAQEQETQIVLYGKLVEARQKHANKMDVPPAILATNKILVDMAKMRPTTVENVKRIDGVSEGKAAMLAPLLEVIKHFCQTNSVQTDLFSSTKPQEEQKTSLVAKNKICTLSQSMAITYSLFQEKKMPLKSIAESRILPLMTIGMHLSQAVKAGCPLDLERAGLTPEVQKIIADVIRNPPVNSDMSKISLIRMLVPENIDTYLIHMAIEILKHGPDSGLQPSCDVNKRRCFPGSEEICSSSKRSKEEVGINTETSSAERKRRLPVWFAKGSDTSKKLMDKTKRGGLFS
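Enzyme (20 nM final) and test compound sit together 15 min at room temperature before substrate addition. Substrate is a single-forked duplex oligonucleotide (100 nM) labelled with fluorophore and quencher, with 2 mM ATP; helicase unwinding raises red fluorescence, read kinetically.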
PI5P4K alpha inh – blocks human PI5P4K alpha kinase activity; P48426; PI5P4Kalpha enzyme, ADP-Glo luminescence, 60 min; active compounds read low; max response, %; 330,000 tested, 1.2% active; AID 652105; active = max response of -50% or lower; inconclusive = between -30% and -50%; inactive = -30% or higher; also: value at the top dose of about 77 µM; % is scaled to controls: 0 for no effect and ±100 for the full control effect
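Quantitative HTS of the MLSMR library against PI5P4Kalpha with substrate. ATP added last at 5 microM final; room temperature, 60 minutes. Remaining ATP depleted, ADP converted and read as luminescence.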
POLI inh – DNA polymerase iota (human) inhibition. Pol iota fluorescent replication assay, 10 min. 390,000 tested, 1% active. Potency, µM (titrated, usually from 115 µM), inactives show top-dose activity, negative = inhibition, usual class: inhibitors. Q9UNA4; also: potency is read from the fitted curve at half-maximal effect
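Pol iota at 10 nM preincubated 15 min with compounds at room temperature; reaction started with fluorescent substrate, 50 nM final. Fluorescence read kinetically at 0 and 10 min; buffer-only wells as negative control.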
Pol beta inh – blocks human DNA polymerase beta activity. Pol beta primer extension/strand displacement, fluorescence kinetic. P06746. Potency, µM (highest dose often 114 µM), without a hit: at the highest dose activity change, negative = inhibition, most hits filed as inhibitors. 340,000 tested, 1.3% active; also: potency is read from the fitted curve at half-maximal effect; % is scaled to controls: 0 for no effect and ±100 for the full control effect
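Curves were derived by four-parameter Hill fits of normalized qHTS data. The kinetic fluorescent primer-extension read was taken at 0 and 10 min after 50 nM substrate, following a 15 min room-temperature preincubation of 10 nM enzyme with compounds.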
WRN helicase inh-2 – WRN helicase inhibition, cherry-pick retest; shares compounds with WRN helicase inh-1; WRN helicase DNA unwinding, fluorescence kinetic; Potency, µM (top dose mostly 57.1 µM), for inactives: top-dose activity, negative = inhibition, actives largely listed as inhibitors; 610 tested, 63% active; AID 720497; also: potency is read from the fitted curve at half-maximal effect; nearly all actives have a fitted effect of over 65% in size
TO DNA binding – counter-screen for WRN helicase inhibitors: DNA binding | shares compounds with WRN helicase inh-1 | thiazole orange DNA binding displacement, fluorescence | Potency, µM (titrated, usually from 57.1 µM), for inactives: top-dose activity change, negative = inhibition, usual class: inhibitors | 610 tested, 10% active | AID 720499;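 also: drop in dye fluorescence marks compound binding to DNA; potency is read from the fitted curve at half-maximal effect; % is scaled to controls: 0 for no effect and ±100 for the full control effect; nearly all actives have a fitted effect of over 60% in size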
BLM counter – BLM helicase inhibition, WRN selectivity check; Recombinant BLM helicase DNA unwinding, red fluorescence; 610 tested, 60% active; Potency, µM (titrated, usually from 57.1 µM), inactives show top-dose activity change, negative = inhibition, actives largely listed as inhibitors; shares compounds with WRN helicase inh-1; AID 720503; also: potency is read from the fitted curve at half-maximal effect; nearly all actives have a fitted effect of over 60% in size
An asterisk follows results filed as active; i = inactive; ? = inconclusive; . = no result given; [ ] = dose if it differs, or a comment. In the library only some 2.8% were active in any assay of this set; here they are far more common. Unless noted, calls follow the shape of the dose curve; as a rule, active = well fitted curve in the direction sought with a large enough effect; inconclusive = small, poorly fitted or top-dose-only effect, or another doubt; inactive = no such curve, though single readings can be large; an effect the other way counts as inactive or inconclusive.

SMILES	POLH inh	POLK inh	WRN helicase inh-1	PI5P4K alpha inh	POLI inh	Pol beta inh	WRN helicase inh-2	TO DNA binding	BLM counter
NC1=NC(=O)/C(=C/c2cccs2)S1	-4%	-2%	-11%	.	6%	-23%	.	.	.
Cc1ccnc2ccc(I)cc12	.	-1%	.	.	46%	.	.	.	.
Cc1cc(C)c(NC(=O)c2cc(C)nc3c2c(C)nn3-c2cccc(F)c2)c(C)c1	-14%	-5%	.	.	32%	-2%	.	.	.
COc1cc(/C=C2\SC(=S)N(NC(=O)c3cccc(O)c3)C2=O)ccc1O	?	-40%	32µM*	-20	40µM*	16µM*	22µM*	3.8µM*	22µM*
COc1ccccc1C(=O)CN1C(=O)NC2(CCc3ccccc32)C1=O (stereo unspecified)	-19%	-12%	6%	-10	0%	.	.	.	.
CN1CCN(C2=C(Cl)C(=O)c3ccccc3C2=O)CC1	3.5µM*	1%	?	-4	6.3µM*	.	?	-14%	3.4µM*
C[C@@H]1CNC(=O)c2c(C(=O)N[C@H](C)c3ccccc3)ncn21	-17%	.	10%	-1	.	.	.	.	.
Nc1ccc(Cn2ccc3c4c(N)nc(N)nc4ccc32)cc1	?	-33%	16µM*	?	56%	.	22µM*	76%	14µM*
N#C/C(=C/c1ccc(O)c(O)c1)c1nc2ccccc2[nH]1	3.2µM*	10µM*	35µM*	?	?	?	6.1µM*	28%	8.6µM*
Nc1c(S(=O)(=O)O)cc(NC(=O)c2ccccc2)c2c1C(=O)c1ccccc1C2=O	18µM*	-9%	28µM*	-77*	?	22µM*	12µM*	11µM*	19µM*
C=C(C)[C@@H]1C2=CC(C(=O)OC)=C(C[C@@H](C(=C)C)[C@H]3O[C@H]3C3=C[C@H]1OC3=O)O2	.	-16%	.	.	?	.	.	.	.
Cc1ccc2oc(-c3ccc(NC(=O)c4ccncc4)cc3O)nc2c1	11%	-11%	2%[57.1 µM]	-7	76%	?	.	.	.
COc1cc(/C=C2\SC(=S)N(NC(=O)c3ccc(O)c(OC)c3)C2=O)ccc1O	?	-28%	40µM*	?	22µM*	?	19µM*	-1%	19µM*
COc1ccc(C(=O)NC2CCN(CC(=O)N3CCCCC3)CC2)cc1	-24%	3%	6%	0	-23%	39%	.	.	.
N#Cc1ncc(Cc2ccccc2)nc1C#N	40µM*	-13%	1.7µM*	?	33%	7%	-10%	-7%	-19%
CC(=O)[C@@]1(O)Cc2c(O)c3c(c(O)c2[C@H](O[C@H]2C[C@H](N)[C@H](O)[C@H](C)O2)C1)C(=O)c1ccccc1C3=O	.	.	.	.	.	.	24µM*	i	24µM*
CCc1nnc(NC(=O)c2cc(-c3ccccn3)nc3ccccc23)s1	-3%	-11%	-12%	2	1%	13%	.	.	.
Cc1c(O)ccc(/C=N/Nc2nc(-c3cccnc3)nc3ccccc23)c1O	?	?	?	?	-17%	3%	?	27µM*	?
CC(C)n1c(=O)c2ccccc2n1Cc1cn(-c2ccc(Cl)cc2)nn1	.	.	5%	0	.	.	.	.	.
Cc1ccc(NC(=O)N/C=C/c2ccco2)cc1	50µM*	50µM*	?	.	20µM*	22µM*	-23%	-28%	14µM*
C=CS(=O)(=O)c1sc(Cl)c(N2CCOCC2)c1[N+](=O)[O-]	?	-31%	32µM*	-105*	?	-29%	14µM*	-25%	3.4µM*
CN(C)CCNC(=O)C(=O)Nc1cc2c3c(c1)CCC(=O)N3CCC2	-21%	-15%	0%	0	-1%	26%	.	.	.
O=C1NN(c2ccccc2)C(=O)C1=Cc1ccccc1O	7%	.	2%	-5	.	.	.	.	.
CC1(C)OC(=O)C(=Cc2ccc(-c3ccc(S(N)(=O)=O)cc3)o2)C(=O)O1	50µM*	?	?	-59*	?	4%	?	-10%	?
COC(=O)c1ccc(C(c2c(C)[nH][nH]c2=O)c2c(C)[nH][nH]c2=O)cc1	-15%	4%	3%	-2	-13%	31%	.	.	.
SMILES	POLH inh	POLK inh	WRN helicase inh-1	PI5P4K alpha inh	POLI inh	Pol beta inh	WRN helicase inh-2	TO DNA binding	BLM counter
COc1ccc(Cl)cc1Nc1ncnc2c1nc1n2CCCC1	-20%	-2%	.	.	26%	1%	.	.	.
C=CCSc1ncc(C(=O)OCC)c(N)n1	4%	-2%	-8%	5	-4%	12%	.	.	.
N[C@H](Cc1cc(I)c(Oc2cc(I)c(O)c(I)c2)c(I)c1)C(=O)O	.	-17%[12 µM]	.	.	.	.	.	.	.
CC(C)Cc1ccc(C(C)/C=C2/CCC(CN3CCCCC3)C2=O)cc1 (stereo unspecified)	22µM*	-13%	35µM*	-24	?	.	-27%	-6%	?
O=c1oc2ccccc2cc1-c1cn2cccnc2n1	17%	-7%	0%	-1	18%	-5%	.	.	.
N#Cc1ccc(COC(=O)CCc2c[nH]c3ccccc23)cc1	-1%	-13%	-2%	-3	8%	6%	.	.	.
COc1cccc2cc(C(=O)NCCc3c(C)[nH]c4ccc(Br)cc34)c(=O)oc12	-4%	-11%	.	.	-32%	-23%	.	.	.
Cn1c2c(c3cnc4cc(Cl)ccc4c31)CNCC2	.	-14%	.	.	16%	.	.	.	.
Cc1ccc(/C=N\NC(=O)C2CC(=O)N(c3ccccc3)C2)o1 (stereo unspecified)	-2%	-14%	-11%	-11	63%	-22%	.	.	.
